# Measured values from the supplement of paper PMC3334620.
# Whole data set: some 33,000 sequences, median “E-score (-0.5 to 0.5)” near -0.04, cut for the highest 2% near 0.36. The full list was thinned out, with the highest values kept by preference.
# Molecular target: T1, Hmlalpha2 (UniProt P0CY09)
# T1 sequence: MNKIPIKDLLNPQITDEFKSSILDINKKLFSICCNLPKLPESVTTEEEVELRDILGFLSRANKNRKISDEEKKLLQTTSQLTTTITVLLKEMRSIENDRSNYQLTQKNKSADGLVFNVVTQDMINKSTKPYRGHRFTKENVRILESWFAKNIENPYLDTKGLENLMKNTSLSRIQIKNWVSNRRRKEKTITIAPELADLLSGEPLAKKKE
# Assay: PBM E-score (8-mer binding enrichment) (E-score (-0.5 to 0.5)); higher = stronger / more preferred TF binding
# Settings: protein concentration: 200 nM; construct: GST-full length
# Description: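 Universal 'all 10-mer' protein binding microarrays (Agilent AMADID 015681) probed with GST-tagged S. cerevisiae TFs (full-length or DBD) made by in vitro transcription/translation (PURExpress), about 100-200 nM. Bound TF was detected with fluorescent anti-GST. Each ungapped 8-mer (which stands for itself and its reverse complement) is scored by the PBM enrichment score (E-score), a modified Wilcoxon-Mann-Whitney statistic from -0.5 to +0.5, computed with the Universal PBM Analysis Suite. Scale: above 0.35 generally sequence-specific binding.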
row,Sequence,PBM E-score
1,AGGCCCGC,-0.162
2,ACACGACA,0.412
3,GGATGTTA,0.299
4,AATGTACC,0.166
5,GTATGTGA,0.199
6,GCATAACA,0.307
7,ACTCCCAC,-0.352
8,ACATGCTG,0.377
9,CAACCACG,0.111
10,AAACATAA,0.348
11,ACACATCA,0.183
12,GTTGCACA,0.0871
13,CTGTGTTC,0.304
14,GGCGTGCA,-0.128
15,GACTTGGC,-0.347
16,ATCATGGG,-0.0934
17,GAGTTAAC,0.234
18,GCATGTAC,0.408
19,ATTGTAAA,0.374
20,CCCTTGTA,0.328
21,GAGGTCAA,-0.0488
22,GAGTAGAA,0.147
23,ATAAAAAG,0.19
24,AAGTAGGC,-0.0798
25,CTTGTACA,0.403

row,Sequence,PBM E-score
1,CAATTACC,0.0295
2,CACACGCG,0.264
3,AGTGTTAC,0.221
4,CCCTTATC,-0.0289
5,ACTGTCGC,-0.165
6,AATGTACT,0.186
7,ACTGCCCA,-0.0607
8,GCATGTCC,-0.0024
9,TATGTTCA,0.316
10,AGGGGAGC,-0.33
11,GAAACCAA,0.00698
12,TGAATACA,0.397
13,ACACTACA,0.397
14,ATGTACTG,0.351
15,AAACAACT,0.0928
16,AGCTTGTA,0.379
17,AACTACAA,0.242
18,GAGTAAAA,0.237
19,CCAACATA,0.314
20,TGTACACA,0.418
21,ATTGCGTA,0.296
22,AAATGTTA,0.33
23,ACGTATTA,0.345
24,TCAGTACA,0.227
25,GATACACA,0.214

row,Sequence,PBM E-score
1,CTTACGCA,0.341
2,AAGATCCG,-0.207
3,TACTGTCA,-0.0966
4,GATGGACA,-0.0833
5,GATGCATC,0.0847
6,ACAGCCGG,-0.073
7,CGGTAAAG,0.00317
8,AATAACAT,0.412
9,CGTGTTTA,0.436
10,TAACACCA,0.314
11,GCACGGAC,-0.0335
12,ACTATGTA,0.444
13,CTCTGCCC,-0.109
14,CACACAAC,0.27
15,AGTACACG,0.437
16,CCGGCGGA,-0.234
17,TGAATAAA,0.245
18,CGTGTAAC,0.443
19,ATCTACAT,0.452
20,AACCTCTC,-0.275
21,GACATGGA,0.263
22,AGGGCCAG,-0.22
23,ATTACGTC,0.321
24,CCGCGTAC,0.266
25,TTACACAA,0.478

row,Sequence,PBM E-score
1,ACCTTGGC,-0.242
2,TACACGCA,0.442
3,CATTAGAG,-0.127
4,AACGTGTA,0.455
5,AGTATGTG,0.115
6,AACATAAC,0.403
7,GACTTACA,0.274
8,CCAGTAGG,-0.239
9,GACCTCGC,-0.148
10,GATTGTGC,0.0144
11,ACCAGAAT,0.0511
12,GCCTGTAA,0.254
13,ACGGTGTA,0.205
14,CAATAACA,0.239
15,GAAACATA,0.192
16,GGGCACTA,-0.105
17,CTTGGCAA,-0.143
18,GATACGCA,0.144
19,ATAGACTG,-0.0652
20,CTGAATTC,0.0173
21,GTACAGAC,0.17
22,ATCACTGG,-0.0104
23,CCAAGTGC,-0.171
24,AAACACAT,0.314
25,GCACGTAA,0.348

row,Sequence,PBM E-score
1,TAATGTAA,0.431
2,ACCACGGT,-0.134
3,ACATGGAG,0.262
4,GTTTAATA,0.218
5,ACACGAGA,0.291
6,ATATAATA,0.199
7,AAACATGC,0.37
8,CGTAACGC,0.193
9,AGCATGAT,0.0873
10,CTCCTAAG,-0.115
11,ATGCTGTG,0.238
12,ACACCCAT,-0.0488
13,ATAGTTCG,0.0279
14,AGTACTAA,0.173
15,ACGGGACT,-0.101
16,GTCAAGAC,-0.135
17,ATGATTAC,0.326
18,CCCTCGCC,-0.357
19,ACGTGTAG,0.429
20,ACATGCCA,0.397
21,AAACCTCT,-0.08
22,TTCTGAAA,0.0341
23,AAGCACGC,0.0885
24,AGCCTCCT,-0.16
25,ACCTACTA,0.081

row,Sequence,PBM E-score
1,GCATACAC,0.256
2,TCTGTACA,0.258
3,ATTTACAG,0.269
4,CGTTAACA,0.34
5,GCCTGCCA,-0.0217
6,GGAATCTA,-0.132
7,CGAAGCGA,-0.131
8,AACAACAT,0.385
9,TTACGTAA,0.426
10,CCTTAACA,0.291
11,ACCGTAGT,-0.225
12,GACTACTC,-0.0288
13,ACTGTAAG,0.0573
14,TAACCGCA,0.0481
15,CCATGTTA,0.458
16,ATGTAACG,0.362
17,GGTTTAGA,-0.168
18,ATGCGTTG,0.205
19,AATCTCCA,0.042
20,ACGTAAAA,0.388
21,GATTAAAC,0.155
22,GGGGCCTA,-0.31
23,ATTCTACA,0.371
24,TACAAGGA,0.291
25,AAATTACG,0.309

row,Sequence,PBM E-score
1,CCCTCGCG,-0.199
2,ATTACGCC,0.187
3,GCTTTACC,0.21
4,GGGTACAA,0.0999
5,GTATCCTA,0.0388
6,ATGTCATC,0.0953
7,CCCGATTC,-0.0455
8,AATTAGGC,-0.0388
9,TCACCTGA,-0.136
10,ATATTCTA,0.169
11,ATCTACGC,0.368
12,ACATGGGC,0.342
13,TCATGAGA,0.0706
14,CAGTCCCG,-0.196
15,AAGTAGTC,0.0858
16,CGTATACA,0.377
17,ACATGGAA,0.317
18,ATACACAC,0.429
19,CACGCGTG,0.374
20,CCTTCAAC,0.058
21,AGATACAT,0.388
22,CATAACAC,0.397
